Measurements reported in PubChem BioAssay (Tox21).
Results filed as inconclusive are left out. Activity calls are given as the source filed them. Unless noted, calls come from the whole dose curve; as a rule, active = well fitted curve in the direction sought with a large enough effect in the repeat runs; inconclusive = weak or mixed curves; inactive = no such curve, though single readings can be large; an effect the other way counts as inactive or inconclusive.

What was measured:
[1] = qHTS assay to identify small molecule antagonists of the estrogen receptor alpha (ER-alpha) signaling pathway using the BG1 cell line in the presence of 0.1 nM 17-beta-estradiol - cell viability counter screen (AID 1259241); note: nearly all actives have a fitted effect of over 40% in size
Summary of the method: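 Cells were plated and left 24 hr, compounds in DMSO were pinned in, 17beta-estradiol was added to 0.1 nM final, and after 22 hr CellTiter-Fluor reagent was added for 30 min before fluorescence was read.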

[2] = qHTS assay to identify small molecule antagonists of the androgen receptor (AR) signaling pathway using the MDA cell line in the presence of 0.5 nM R1881 - cell viability counter screen (AID 1259242); note: nearly all actives have a fitted effect of over 45% in size
Summary of the method: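 Fluorescence from CellTiter-Fluor, which reports protease activity of live cells, was read 30 min after reagent addition to MDA-kb2 cells that had been incubated 16 hr with compound and 0.5 nM R1881.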

[3] = biological target: Androgen receptor (Homo sapiens) (UniProt P10275); assay: qHTS assay to identify small molecule antagonists of the androgen receptor (AR) signaling pathway using the MDA cell line in the presence of 0.5 nM R1881 (AID 1259243); note: nearly all actives have a fitted effect of over 50% in size
Sequence of Androgen receptor (Homo sapiens) (P10275 whole entry, looked up): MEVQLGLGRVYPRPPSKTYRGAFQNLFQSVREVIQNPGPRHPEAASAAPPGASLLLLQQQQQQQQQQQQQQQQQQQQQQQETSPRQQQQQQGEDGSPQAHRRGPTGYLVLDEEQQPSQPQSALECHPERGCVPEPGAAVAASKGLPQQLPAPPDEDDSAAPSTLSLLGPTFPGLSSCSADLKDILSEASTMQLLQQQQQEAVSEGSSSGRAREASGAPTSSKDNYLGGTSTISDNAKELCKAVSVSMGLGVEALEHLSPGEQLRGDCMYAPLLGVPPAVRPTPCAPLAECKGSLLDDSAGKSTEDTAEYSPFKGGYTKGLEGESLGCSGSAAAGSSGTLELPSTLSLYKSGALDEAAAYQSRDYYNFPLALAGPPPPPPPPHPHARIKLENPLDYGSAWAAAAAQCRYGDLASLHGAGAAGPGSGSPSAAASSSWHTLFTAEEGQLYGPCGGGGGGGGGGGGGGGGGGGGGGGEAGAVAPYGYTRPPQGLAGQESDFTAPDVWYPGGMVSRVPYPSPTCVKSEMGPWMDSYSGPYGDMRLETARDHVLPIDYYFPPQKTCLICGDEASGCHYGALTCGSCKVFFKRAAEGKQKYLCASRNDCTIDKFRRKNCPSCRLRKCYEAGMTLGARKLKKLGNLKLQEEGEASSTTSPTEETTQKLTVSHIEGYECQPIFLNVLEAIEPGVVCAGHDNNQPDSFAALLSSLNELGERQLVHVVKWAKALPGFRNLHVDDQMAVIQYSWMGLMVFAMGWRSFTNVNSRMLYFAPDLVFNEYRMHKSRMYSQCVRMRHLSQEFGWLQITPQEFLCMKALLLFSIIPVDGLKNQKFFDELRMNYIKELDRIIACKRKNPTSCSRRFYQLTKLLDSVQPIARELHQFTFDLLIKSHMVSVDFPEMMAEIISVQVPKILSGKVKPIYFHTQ
Summary of the method: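 Inhibition of R1881 (0.5 nM final) induced reporter signal was measured in human MDA-kb2 cells; note the MMTV promoter also responds to GR. Exposure lasted 16 hr at 37C.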

[4] = qHTS assay to identify small molecule HDAC inhibitors (AID 1259364); note: top concentration of the series differs between compounds; nearly all actives have a fitted effect of over 45% in size
Summary of the method: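 Endogenous HDAC class I/II activity was measured in wild-type HCT-116 cells by HDAC-Glo luminescence after 2 h compound treatment.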

[5] = qHTS assay to identify small molecule HDAC inhibitors - cell viability counter screen (AID 1259365); note: series mostly up to about 92 µM; nearly all actives have a fitted effect of over 50% in size
Summary of the method: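 Counter screen in wild-type HCT-116 cells: compounds dissolved in DMSO are pin-transferred onto overnight-plated cells and left 2hr at 37C. ATP-based CellTiter-Glo luminescence then measures viable cells.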

[6] = qHTS assay to identify small molecule agonists of the sonic hedgehog signaling (Shh) pathway - cell viability counter screen (AID 1259366); note: nearly all actives have a fitted effect of over 50% in size
Summary of the method: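 Cells are plated at 2,000 per well and left 4hr at 37C, 5% CO2 before compound addition. After 23hr of treatment, CellTiter-Fluor reagent is added for 1hr at 37C and fluorescence is measured.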

[7] = qHTS assay to identify small molecule antagonists of the sonic hedgehog signaling (Shh) pathway - cell viability counter screen (AID 1259367); note: nearly all actives have a fitted effect of over 55% in size
Summary of the method: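 Using CellTiter-Fluor, viability of Gli1-Luc reporter 3T3 cells is read by fluorescence in the wells used for the Shh luciferase assay. Treatment lasts 23 hr with conditioned medium, then reagent 1 hr at 37C.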

[8] = qHTS assay to identify small molecule agonists of the sonic hedgehog signaling (Shh) pathway (AID 1259368; calls by dose curve;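 note: NIH/3T3-derived 3T3Gli1-Luc cells carrying a stable Gli1-driven firefly luciferase reporter; series mostly up to about 92 µM; nearly all actives have a fitted effect of over 15% in size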)
Summary of the method: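 Luminescent signal was taken as a measure of Gli1-controlled luciferase expression in stably transfected NIH/3T3-derived cells that had been treated for 24 hr with compounds delivered in DMSO.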

[9] = qHTS assay to identify small molecule antagonists of the sonic hedgehog signaling (Shh) pathway (AID 1259369; calls by dose curve; note: nearly all actives have a fitted effect of over 45% in size; note: potency is the fitted concentration of half-maximal effect)
Summary of the method: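 Screening used 3T3Gli1-Luc cells at 2,000 per well, compounds delivered in DMSO, and conditioned medium as agonist stimulus; plates incubated 24hr at 37 C and 5% CO2 before a 30min luciferase step.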

[10] = biological target: Estrogen receptor beta (Homo sapiens) (UniProt Q92731); assay: qHTS assay to identify small molecule agonists of the estrogen receptor beta (ER-beta) signaling pathway (AID 1259377; active = well fitted activation curve with a large enough effect in the signal ratio in the repeat runs, not every such curve was filed as active; the % refers to the signal ratio)
Sequence of Estrogen receptor beta (Homo sapiens) (Q92731 whole entry, looked up, the tested form may be a part): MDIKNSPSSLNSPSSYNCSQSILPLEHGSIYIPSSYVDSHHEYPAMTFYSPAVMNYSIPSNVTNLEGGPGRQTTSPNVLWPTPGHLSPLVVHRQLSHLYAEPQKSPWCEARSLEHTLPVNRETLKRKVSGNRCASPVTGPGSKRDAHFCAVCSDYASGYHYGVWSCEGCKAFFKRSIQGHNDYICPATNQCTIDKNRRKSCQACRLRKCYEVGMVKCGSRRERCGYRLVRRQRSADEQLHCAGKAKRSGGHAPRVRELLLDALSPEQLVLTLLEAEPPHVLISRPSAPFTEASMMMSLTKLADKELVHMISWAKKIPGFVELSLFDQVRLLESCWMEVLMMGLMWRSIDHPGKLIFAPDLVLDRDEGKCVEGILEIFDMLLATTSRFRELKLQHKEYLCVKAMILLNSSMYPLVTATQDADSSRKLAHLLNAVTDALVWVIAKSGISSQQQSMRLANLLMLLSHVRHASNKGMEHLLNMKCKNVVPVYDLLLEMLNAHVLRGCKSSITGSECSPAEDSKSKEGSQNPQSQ
Summary of the method: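 Agonist mode cell assay in GripTite HEK293T cells expressing an ER-beta fusion that drives beta-lactamase from an Upstream Activator Sequence; 16 hr compound exposure at 37C, then 2 h LiveBLAzer B/G FRET substrate at room temperature, fluorescence read-out.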

[11] = biological target: Estrogen receptor beta (Homo sapiens) (UniProt Q92731); assay: qHTS assay to identify small molecule antagonists of the estrogen receptor beta (ER-beta) signaling pathway (AID 1259378; active = well fitted inhibition curve with a large enough effect in the signal ratio in the repeat runs, not every such curve was filed as active; the % refers to the signal ratio)
Summary of the method: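 Antagonist mode: compounds added to beta-lactamase reporter HEK293T ER-beta-UAS cells stimulated with E2 (1nM final), 16 hr at 37C. LiveBLAzer B/G FRET substrate, 2 hours room temperature, fluorescence read-out.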

[12] = qHTS assay to identify small molecule agonists of the androgen receptor (AR) signaling pathway in the presence of an antagonist - cell viability counter screen (AID 1259379);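 note: MDA-kb2 human breast cancer cells carrying an MMTV luciferase reporter; series mostly up to about 92 µM; nearly all actives have a fitted effect of over 25% in size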
Summary of the method: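 In MDA-kb2 cells (human breast carcinoma, MMTV-luciferase), compounds at 15 concentrations plus 3.0uM nilutamide; 16 hr, 37C, 0% CO2; CellTiter-Fluor fluorescence read for viability.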

[13] = qHTS assay to identify small molecule agonists of the estrogen receptor beta (ER-beta) signaling pathway - cell viability counter screen (AID 1259380); note: nearly all actives have a fitted effect of over 30% in size
Summary of the method: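 Viability of ER-beta-UAS-bla HEK293T cells was determined by CellTiter-Glo luminescence following 16 hr treatment with test compounds at 37C.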

[14] = biological target: Androgen receptor (Homo sapiens) (UniProt P10275); assay: qHTS assay to identify small molecule agonists of the androgen receptor (AR) signaling pathway in the presence of an antagonist (AID 1259381; calls by dose curve; note: nearly all actives have a fitted effect of over 15% in size)
Summary of the method: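 Here, 15-concentration compound series were pin-transferred onto MDA-kb2 MMTV-luciferase cells already dosed with nilutamide (3.0uM final). After 16hr at 37C, ONE-Glo was added and luminescence read 30min later at room temperature.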

[15] = qHTS assay to identify small molecule antagonists of the estrogen receptor beta (ER-beta) signaling pathway - cell viability counter screen (AID 1259382);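 note: HEK293T cells carrying ER-beta-UAS-bla reporter stimulated with estradiol; series mostly up to about 92 µM; nearly all actives have a fitted effect of over 55% in size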
Summary of the method: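 Tox21 10K library tested in qHTS format on ER-beta-bla HEK293T cells stimulated with 1nM E2; 16 hr treatment at 37C. Same-well CellTiter-Glo luminescence served as the cell viability measure.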

[16] = qHTS assay to identify small molecule agonists or antagonists of the thyroid stimulating hormone receptor (TSHR) signaling pathway - wild type cell line counter screen (AID 1259384; calls by dose curve)
Summary of the method: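 Counter screen in untransfected Hek293: compounds (15-point titration, triplicate) plus phosphodiesterase inhibitor Ro20-1724 added after 18 h plating; 30 min RT. Intracellular cAMP via competitive d2/cryptate immunoassay, 1 h incubation.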

[17] = biological target: Thyrotropin receptor (Homo sapiens) (UniProt P16473); assay: qHTS assay to identify small molecule antagonists of the thyroid stimulating hormone receptor (TSHR) signaling pathway (AID 1259385; calls by dose curve; note: nearly all actives have a fitted effect of over 20% in size)
Sequence of Thyrotropin receptor (Homo sapiens) (P16473 whole entry, looked up): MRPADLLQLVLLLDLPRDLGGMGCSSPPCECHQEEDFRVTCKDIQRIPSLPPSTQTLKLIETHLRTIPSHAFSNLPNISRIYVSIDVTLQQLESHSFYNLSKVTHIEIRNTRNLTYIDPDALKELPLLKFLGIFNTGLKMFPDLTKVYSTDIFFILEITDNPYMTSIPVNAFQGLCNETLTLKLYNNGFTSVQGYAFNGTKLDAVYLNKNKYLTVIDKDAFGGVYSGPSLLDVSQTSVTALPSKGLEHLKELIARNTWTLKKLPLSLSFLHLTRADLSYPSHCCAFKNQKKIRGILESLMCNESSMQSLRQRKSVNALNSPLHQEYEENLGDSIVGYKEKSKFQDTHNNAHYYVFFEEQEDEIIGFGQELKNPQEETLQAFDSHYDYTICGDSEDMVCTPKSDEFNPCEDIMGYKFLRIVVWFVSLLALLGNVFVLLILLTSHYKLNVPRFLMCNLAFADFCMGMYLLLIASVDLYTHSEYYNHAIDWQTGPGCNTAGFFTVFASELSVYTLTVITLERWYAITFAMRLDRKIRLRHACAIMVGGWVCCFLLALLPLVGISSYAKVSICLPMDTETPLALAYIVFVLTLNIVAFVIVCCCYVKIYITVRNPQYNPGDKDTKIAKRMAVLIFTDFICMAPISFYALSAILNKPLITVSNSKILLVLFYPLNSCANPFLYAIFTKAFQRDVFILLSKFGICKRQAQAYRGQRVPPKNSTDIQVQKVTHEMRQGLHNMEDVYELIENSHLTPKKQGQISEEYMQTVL
Summary of the method: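 Antagonist mode: compound-treated TSHR-expressing HEK293 cells were stimulated with 1.5 ng/mL TSH (final) in presence of Ro20-1724 for 30 min at RT. HTRF cAMP detection after 1 h; each compound tested at 15 concentrations, triplicate.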

[18] = biological target: Estrogen receptor (Homo sapiens) (UniProt P03372); assay: qHTS assay to identify small molecule antagonists of the estrogen receptor alpha (ER-alpha) signaling pathway using the BG1 cell line in the presence of 0.1 nM 17-beta-estradiol (AID 1259244); note: nearly all actives have a fitted effect of over 50% in size
Sequence of Estrogen receptor (Homo sapiens) (P03372 whole entry, looked up): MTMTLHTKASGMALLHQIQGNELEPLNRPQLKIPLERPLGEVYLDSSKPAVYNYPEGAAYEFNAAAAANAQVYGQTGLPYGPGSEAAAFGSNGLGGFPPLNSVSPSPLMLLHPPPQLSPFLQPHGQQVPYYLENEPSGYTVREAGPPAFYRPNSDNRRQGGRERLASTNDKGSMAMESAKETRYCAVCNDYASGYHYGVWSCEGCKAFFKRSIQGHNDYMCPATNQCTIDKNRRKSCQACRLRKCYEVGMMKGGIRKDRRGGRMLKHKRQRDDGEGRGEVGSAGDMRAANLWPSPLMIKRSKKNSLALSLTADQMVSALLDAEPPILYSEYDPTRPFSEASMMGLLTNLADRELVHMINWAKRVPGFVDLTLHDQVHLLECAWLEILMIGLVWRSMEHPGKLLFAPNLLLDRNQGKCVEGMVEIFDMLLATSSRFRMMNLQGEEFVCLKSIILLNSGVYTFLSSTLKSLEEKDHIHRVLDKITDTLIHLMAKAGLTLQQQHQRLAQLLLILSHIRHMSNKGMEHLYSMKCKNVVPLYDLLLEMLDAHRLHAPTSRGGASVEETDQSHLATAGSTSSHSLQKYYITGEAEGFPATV
Summary of the method: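 Quantitative high-throughput screen in VM7Luc4E2 cells: compound plus 0.1 nM E2 (final), 22 h, 37C, 5% CO2; ONE-Glo added, 30 min room temperature, luminescence measured.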

[19] = qHTS assay to identify small molecule phospholipidosis (PLD) inducers (AID 1259344; active = well fitted curve in the direction sought with a large enough effect; an effect the other way counts as inactive or inconclusive)
Summary of the method: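 Fluorescent phospholipid staining (LipidTOX Red) measured by automated microscopy in fixed HepG2 cells after 24 h treatment; nuclei counterstained with Hoechst 33342; amiodarone as reference inducer.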

[20] = biological target: Estrogen receptor (Homo sapiens) (UniProt P03372); assay: qHTS assay to identify small molecule agonists of the estrogen receptor alpha (ER-alpha) signaling pathway in the presence of an antagonist (AID 1259383; calls by dose curve; note: top concentration of the series differs between compounds; nearly all actives have a fitted effect of over 15% in size)
Summary of the method: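 In VM7Luc4E2 cells, 4,000 per well, compounds at 15 concentrations were co-incubated 22hr at 37C with 10.0nM final ICI-182,780. Luminescence from the stably transfected 4×ERE-luciferase reporter was recorded 30min after ONE-Glo addition.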

Measured: Potency

O=NN1CCCCC1
not listed: [18] | [19] | [20]
inactive: all other assays above

COC(=O)C(c1ccccc1)C1CCCCN1 (stereo not given)
not listed: [6] | [10] | [17]
inactive: all other assays above

CCC(C)n1c(=O)[nH]c(C)c(Br)c1=O (stereo not given)
not listed: [3] | [14] | [17] | [19]
inactive: all other assays above

N#CCCC#N
not listed: [3] | [14] | [16] | [17] | [19]
inactive: all other assays above

ClC(Cl)Br
not listed: [3] | [10] | [11] | [14] | [19] | [20]
inactive: all other assays above

O=C1CN=C(c2ccccc2)c2cc([N+](=O)[O-])ccc2N1
not listed: [3] | [6] | [9] | [14] | [20]
inactive: all other assays above

[O]=[Cd]
not listed: [3] | [6] | [9] | [10] | [11] | [14] | [15]
inactive: all other assays above

N#CCNCC#N
not listed: [3] | [13] | [14] | [15] | [17] | [19] | [20]
inactive: all other assays above

COC(=O)c1c(C(F)F)nc(C(F)(F)F)c(C2=NCCS2)c1CC(C)C
not listed: [3] | [10] | [19]
inactive: all other assays above

[Cl][Sn]([Cl])([Cl])[Cl]
not listed: [3] | [10] | [11] | [14] | [16] | [17] | [19] | [20]
inactive: all other assays above

BrCCCCCCBr
active: [9] 24.3 µM
not listed: [3] | [13] | [14] | [19] | [20]
inactive: all other assays above

NC(=O)O
not listed: [3] | [10] | [11] | [14] | [17] | [19]
inactive: all other assays above

C=CC1CC=CCC1 (stereo not given)
not listed: [3] | [10] | [14] | [15] | [17] | [19]
inactive: all other assays above

COc1cc2c(cc1OC)[C@@]13CCN4CC5=CCO[C@H]6CC(=O)N2[C@H]1[C@H]6[C@H]5C[C@H]43
inactive: [1] | [2] | [18] | [19] | [4] | [5] | [12] | [15] | [20] | [16] | [17]

CS(=O)(=O)c1cc(C(F)(F)F)ccc1C(=O)c1cnoc1C1CC1
not listed: [3] | [10] | [14] | [16] | [17] | [19]
inactive: all other assays above

CCOP(=S)(OCC)Oc1cc(-c2ccccc2)on1
not listed: [3] | [10] | [14] | [17] | [19]
inactive: all other assays above

O=C(Oc1ccc(Br)cc1)N1CCN2CCC1CC2
not listed: [3] | [10] | [11] | [14] | [19]
inactive: all other assays above

ClCC(Cl)(Cl)Cl
not listed: [3] | [9] | [14] | [16] | [17] | [19] | [20]
inactive: all other assays above
